Usually inhibition stands for the drop in the measured response relative to a control, in per cent.

Molecules are shown by their SMILES. Calls of active or inactive are those of the source.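 How the source made its calls, unless noted: active means luciferase signal above three times the same-plate solvent-only control wells; inactive means the rest.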

The values that follow come from PubChem BioAssay.

Assay [1] concerns the target 6-phosphogluconate dehydrogenase, decarboxylating (Homo sapiens) (UniProt P52209). As to the kind of experiment: 6PGD enzyme inhibitors, primary screen, biochemical, human, recombinant enzyme, NADPH absorbance (AID 1159550;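 active means at least 20% inhibition of 6-phosphogluconate dehydrogenase activity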). Particulars: recombinant 6PGD, NADPH absorbance 341 nm; at 10 µM; stronger effect = higher value.
The nature of assay [2]: differential killing of epithelial or mesenchymal cells, primary screen, imaging, PC-3E GFP, TEM4-18 mCherry, co-culture (AID 1345086;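 active means compounds killing one labelled cell type while sparing the other, by normalised counts and ratio limits, not self-fluorescent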;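 on all read-outs here: cells exposed to compound for 72 h before imaging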;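 on red/green cell ratio (normalised): normalised mesenchymal count divided by normalised epithelial count so high means epithelial killing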). The note with it: imaging cell counts, at 1 µM; for red/green cell ratio (normalised): actives lie on both sides, counts scaled to control wells, 1 = unselective.
The target of assay [3] is Mitogen-activated protein kinase 7 (Homo sapiens) (UniProt Q13164). As to the kind of experiment: ERK5 transactivation activators in reporter cells, primary screen, cell-based, HTS (AID 1508626).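 Further: luciferase driven by Gal4-ERK5 fusion binding five Gal4 sites before minimal TATA.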 The note with it: HeLa Gal4-ERK5 transactivation, 18 h, at 5 µM, stronger effect = higher value.
The mark [4] stands for this setting: measured here: epithelial PC-3E GFP cell survival.
The mark [5] stands for this setting: measured here: mesenchymal TEM4-18 mCherry cell survival.

Mitogen-activated protein kinase 7 (Homo sapiens), sequence (Q13164 whole entry, looked up, the tested form may be a part): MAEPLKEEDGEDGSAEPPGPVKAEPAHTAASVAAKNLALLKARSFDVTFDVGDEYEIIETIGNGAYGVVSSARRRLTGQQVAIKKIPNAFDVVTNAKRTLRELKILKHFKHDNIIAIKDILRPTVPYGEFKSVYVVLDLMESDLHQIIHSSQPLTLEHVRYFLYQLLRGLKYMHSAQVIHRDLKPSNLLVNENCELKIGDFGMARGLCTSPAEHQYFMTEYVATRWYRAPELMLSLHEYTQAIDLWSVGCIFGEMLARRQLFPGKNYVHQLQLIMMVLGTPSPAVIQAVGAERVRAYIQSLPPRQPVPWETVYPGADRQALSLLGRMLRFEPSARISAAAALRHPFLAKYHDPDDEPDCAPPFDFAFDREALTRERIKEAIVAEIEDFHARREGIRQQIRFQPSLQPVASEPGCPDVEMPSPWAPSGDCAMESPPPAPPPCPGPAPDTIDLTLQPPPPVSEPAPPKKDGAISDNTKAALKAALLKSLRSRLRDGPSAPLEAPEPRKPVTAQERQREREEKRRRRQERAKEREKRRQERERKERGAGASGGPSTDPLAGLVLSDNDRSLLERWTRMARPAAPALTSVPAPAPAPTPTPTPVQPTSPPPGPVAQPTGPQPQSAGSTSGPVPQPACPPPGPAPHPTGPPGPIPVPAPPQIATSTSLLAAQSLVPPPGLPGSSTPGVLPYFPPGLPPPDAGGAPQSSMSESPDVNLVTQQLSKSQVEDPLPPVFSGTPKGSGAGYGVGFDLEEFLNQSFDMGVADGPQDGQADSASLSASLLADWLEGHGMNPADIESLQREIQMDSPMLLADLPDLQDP
6-phosphogluconate dehydrogenase, decarboxylating (Homo sapiens), sequence (P52209 whole entry, looked up): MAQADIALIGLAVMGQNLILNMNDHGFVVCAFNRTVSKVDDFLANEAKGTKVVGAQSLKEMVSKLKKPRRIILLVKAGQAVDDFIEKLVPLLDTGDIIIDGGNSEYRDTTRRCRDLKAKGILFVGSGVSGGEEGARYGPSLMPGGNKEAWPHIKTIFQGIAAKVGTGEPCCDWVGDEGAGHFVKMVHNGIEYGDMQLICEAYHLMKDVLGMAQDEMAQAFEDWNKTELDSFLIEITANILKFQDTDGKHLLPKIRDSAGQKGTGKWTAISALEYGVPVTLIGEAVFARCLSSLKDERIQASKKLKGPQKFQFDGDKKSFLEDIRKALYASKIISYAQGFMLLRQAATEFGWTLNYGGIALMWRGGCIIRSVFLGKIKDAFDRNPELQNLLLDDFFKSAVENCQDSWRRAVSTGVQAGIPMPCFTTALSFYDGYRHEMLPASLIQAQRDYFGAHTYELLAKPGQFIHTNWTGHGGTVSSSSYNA

Take `O=C(CC(=O)c1ccccc1)c1ccccc1`: the inhibition in assay [1] is 21.3% (active). For the same molecule, the red/green cell ratio (normalised) in assay [2] was 0.84 (inactive). For the same molecule, the figures for the normalised cell number in assay [2] (setting [4]) and in assay [2] (setting [5]) were 1.16 and 0.97, respectively. The luciferase signal in assay [3] is 80 AU (inactive).
For `COC1=CC(=O)C(C(=O)c2ccccc2)=CC1=O`, in that order: -0.278% (inactive), 1.01 (inactive), 1.01, 1.03 and 72 AU (inactive).
Taken in the same sequence, the figures for `Cc1cc(=O)oc2cc(O)c(O)cc12` were 8.55% (inactive), 0.79 (inactive), 1.15, 0.91 and 60 AU (inactive).
Take `O=C1C=CC2=C3c4cc(O)c(O)cc4CC3(O)COC2=C1O` (stereo not given): in assay [1], the inhibition is 27.6% (active). In addition, in assay [2], the red/green cell ratio (normalised) is 0.83 (inactive). For the same molecule, the normalised cell number in assay [2] (setting [4]) was found to be 1.07; in assay [2] (setting [5]), 0.89. Also, in assay [3], the luciferase signal is 32 AU (inactive).
For `CC(=O)O[C@@H]1CC[C@@]2(C)C(C[C@@H](OC(C)=O)[C@@]3(C)C4=CC(=O)O[C@@H](c5ccoc5)[C@]4(C)CCC23)C1(C)C` (stereo not given in full), in that order: -14.7% (inactive), 0.98 (inactive), 1.08, 1.06 and 56 AU (inactive).
For the molecule `CCC(C(N)=O)c1ccccc1` (stereo not given), the inhibition in assay [1] is -20.8% (inactive). In addition, the red/green cell ratio (normalised) in assay [2] was 0.96 (inactive). Further, the normalised cell number was 1.17 in assay [2] (setting [4]) and 1.12 in assay [2] (setting [5]). In assay [3], the luciferase signal is 68 AU (inactive).
Taken in the same sequence, the figures for `NCCC(=O)N[C@@H](Cc1cnc[nH]1)C(=O)O` were -1.18% (inactive), 1.1 (inactive), 0.93, 1.03 and 100 AU (inactive).
Taken in the same sequence, the figures for `C#CCCCCCCCCCCCC(O)CC(O)CO` (stereo not given) were 6.35% (inactive), 0.88 (inactive), 0.94, 0.82 and 52 AU (inactive).
Taken in the same sequence, the figures for `C=C[C@@](C)(O)CCC1C(=C)CCC2[C@@](C)(CO)CCC[C@]12C` (stereo not given in full) were 4.45% (inactive), 0.89 (inactive), 1.15, 1.03 and 36 AU (inactive).
In the case of `CC(C)=CCOc1cc2oc(=O)ccc2cc1O`, in assay [1], the inhibition was 1.28% (inactive). In addition, the red/green cell ratio (normalised) in assay [2] is 1.03 (inactive). For the same molecule, the values for the normalised cell number in assay [2] (setting [4]) and in assay [2] (setting [5]) were 1.12 and 1.16, respectively. In assay [3], the luciferase signal is 36 AU (inactive).
For `OC[C@@H](O)[C@@H](O[C@@H]1O[C@H](CO)[C@@H](O)[C@H](O)[C@H]1O)[C@H](O)[C@@H](O)CO`, in that order: 10.6% (inactive), 0.88 (inactive), 1.03, 0.9 and 208 AU (inactive).
Taken in the same sequence, the figures for `COc1c2ccoc2cc2oc(C)cc(=O)c12` were 12.5% (inactive), 0.91 (inactive), 1.19, 1.08 and 52 AU (inactive).
Taken in the same sequence, the figures for `COc1cc(/C=C/C(=O)O)cc(OC)c1OC` were -1.71% (inactive), 0.99 (inactive), 1.06, 1.04 and 52 AU (inactive).
On to `COc1c2c(cc3occ(-c4ccc5c(c4)OCO5)c(=O)c13)OC(C)(C)C=C2`, for which the inhibition in assay [1] was -0.247% (inactive). Moreover, the red/green cell ratio (normalised) in assay [2] was 0.95 (inactive). Also, the normalised cell number worked out at 1.19 in assay [2] (setting [4]) and 1.14 in assay [2] (setting [5]). Further, the luciferase signal in assay [3] was 60 AU (inactive).
For `COc1ccc2c(c1)OCC(Cc1ccc(OC)c(OC)c1)C2=O` (stereo not given), in that order: 8.36% (inactive), 0.98 (inactive), 0.85, 0.84 and 56 AU (inactive).
`CC(C)=CCc1c2c(c3occ(-c4ccc(O)cc4)c(=O)c3c1O)C=CC(C)(C)O2`: in assay [1], the inhibition was 8.7% (inactive). Further, the red/green cell ratio (normalised) in assay [2] was 1.02 (inactive). The normalised cell number came to 1.04 in assay [2] (setting [4]) and 1.06 in assay [2] (setting [5]). The luciferase signal in assay [3] is 392 AU (active).
Taken in the same sequence, the figures for `COc1ccc2c(c1)OC[C@@H](Cc1ccc(OC)c(OC)c1)[C@@H]2O` were 11.8% (inactive), 0.93 (inactive), 0.92, 0.85 and 68 AU (inactive).
For `CC(=O)OC1CCC23CC1(C)CCC2C(C)(C)CC3OC(C)=O` (stereo not given), in that order: -1.38% (inactive), 1.04 (inactive), 1.07, 1.11 and 80 AU (inactive).
For `COc1c(O)cc2oc3cc(O)c(CC=C(C)C)c(O)c3c(=O)c2c1CC=C(C)C`, in that order: 11.6% (inactive), 0.81 (inactive), 1.13, 0.91 and 40 AU (inactive).
For the molecule `C=CC(C1=CC(=O)C(OC)=CC1=O)c1ccc(O)cc1` (stereo not given), in assay [1], the inhibition was 1.39% (inactive). For the same molecule, the red/green cell ratio (normalised) in assay [2] was 0.91 (inactive). The normalised cell number worked out at 1.05 in assay [2] (setting [4]) and 0.95 in assay [2] (setting [5]). Besides, the luciferase signal in assay [3] was 136 AU (inactive).
For `COc1ccc(-c2coc3c(OC)c(OC)cc(O)c3c2=O)cc1`, the inhibition in assay [1] is -3.95% (inactive). For the same molecule, the red/green cell ratio (normalised) in assay [2] is 1.01 (inactive). For the same molecule, the normalised cell number in assay [2] (setting [4]) was 1.18; in assay [2] (setting [5]), 1.19. Moreover, in assay [3], the luciferase signal is 56 AU (inactive).
Take `NC(C(=O)O)C(O)C(=O)O` (stereo not given): the inhibition in assay [1] was 17.7% (inactive). In assay [2], the red/green cell ratio (normalised) was 1.01 (inactive). The figures for the normalised cell number in assay [2] (setting [4]) and in assay [2] (setting [5]) were 1.05 and 1.06, respectively. Besides, the luciferase signal in assay [3] was 260 AU (active).
For `COc1cc(O)c(C(C)=O)c(OC)c1`, in that order: 0.271% (inactive), 0.74 (inactive), 1.02, 0.75 and 8 AU (inactive).
With `COc1ccc(C(=O)CC(=O)O)c2c1C=CC(C)(C)O2`, in assay [1], the inhibition is 10.2% (inactive). Moreover, the red/green cell ratio (normalised) in assay [2] was 0.95 (inactive). Also, the normalised cell number came out at 0.98 in assay [2] (setting [4]) and 0.93 in assay [2] (setting [5]). Moreover, in assay [3], the luciferase signal was 60 AU (inactive).
Turning to `COc1cc(O)ccc1C(C)=O`, the inhibition in assay [1] is 12.4% (inactive). The red/green cell ratio (normalised) in assay [2] was 0.96 (inactive). The normalised cell number stood at 0.95 in assay [2] (setting [4]) and 0.91 in assay [2] (setting [5]). The luciferase signal in assay [3] is 124 AU (inactive).
For `O=C(O)CCCN1C(=O)c2cccc3cccc(c23)C1=O`, in that order: -3.59% (inactive), 0.82 (inactive), 1.29, 1.06 and 48 AU (inactive).
